Assay outcomes (PubChem BioAssay)
DPM-DC inhibit – S. pneumoniae DPM-DC inhibitors, primary screen, biochemical, PK/LDH-coupled NADH fluorescence; calls only at 10 µM; purified DPM-DC; 65,000 tested, 0.49% active;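 active = the 320 compounds with the highest percent inhibition in the single-dose primary screen, excluding strongly autofluorescent ones, cut at about 32% in these data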;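 note: kinetic rate of NADH fluorescence loss reporting ADP formed by the decarboxylase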
PMK inhibit – S. pneumoniae PMK inhibitors, primary screen, biochemical, mevalonate pathway, pilot trial included; 65,000 tested, 0.49% active; inhibition, % at 10 µM; AID 539, 2006; phosphomevalonate kinase (Streptococcus pneumoniae D39); purified PMK, PK/LDH-coupled NADH absorbance 340 nm;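 active = top-ranked compounds by inhibition in the single 10 µM screen, taking a fixed number of the strongest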
Spn MK inh – S. pneumoniae MK inhibitors, primary screen, biochemical, PK/LDH-coupled NADH absorbance | inhibition, % at 10 µM | purified MK, PK/LDH-coupled NADH absorbance 340 nm | 65,000 tested, 0.48% active | mevalonate kinase [Streptococcus pneumoniae D39];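 active = ranked among the strongest by inhibition in the single 10 µM screen, a fixed top-ranked set picked for dose follow-up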
Fluor 339 460 – intrinsic fluorescence of library compounds, ex339/em460 – biochemical, MLSMR library, data from DPM-DC assay, artefact control, profiling panel; compound autofluorescence, ex339/em460 nm, NADH buffer; hits give high values; 1 = no-compound wells, NADH background; 65,000 tested, 5.5% active; fluorescence fold increase at 10 µM;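 active = at 10 µM, mean starting fluorescence two-fold or more over control wells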;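 note: signal is the first read of a kinetic run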
NADH enzymes – inhibitors of PK/LDH coupling enzymes, profiling panel, artefact control, biochemical, MLSMR library. AID 774, 2007. 65,000 tested, 0.02% active. IC50, µM (doses to about 10 µM). coupled PK/LDH NADH assays, four targets;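 active = single-dose screening hits from any of four coupled enzyme assays that gave an IC50 when retested across doses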;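 note: the DPM-DC format reads NADH fluorescence rather than 340 nm absorbance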
A340 absorber – compound light absorbance at 340 nm, profiling panel, artefact control, biochemical, MLSMR library, data from PS, PMK, MK assays; compound absorbance at 340 nm, fold over control; 65,000 tested, under 10 active; AID 708, 2007; fold change at 10 µM;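 active = at 10 µM dose, initial 340 nm absorbance at least 2 fold that of control wells; inactive = change under 2 fold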;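 note: initial absorbance extrapolated from kinetic A340 decline of NADH oxidation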
Each line names hits and unclear results; the compound was inactive in the other large screens. Rows were chosen to be rich in hits. Some 6.8% of all compounds tested hit in one or more screens of this group.

CCOC(=O)C1CCCCN1Cc1ccc(F)c(Br)c1 (stereo not given)	Spn MK inh 45
COC(=O)C1=C(C)NC2=C(C(=O)CCC2)C1c1coc2ccccc2c1=O (stereo not given)	none
Cn1c(=O)c2c(-c3ccccc3)n(-n3cnnc3)cc2n(C)c1=O	none
CCOc1ccccc1C1C(C(=O)Nc2ccccc2OC)=C(C)Nc2nnnn21 (stereo not given)	none
CN(Cc1ccccc1)C(=O)c1ccc2c(c1)OCCO2	none
CCn1c(=O)c2cc(C(=O)Nc3cc(C)on3)sc2c2ccccc21	Fluor 339 460 2.2 (not shown: DPM-DC inhibit)
O=C(Cc1cc(=O)oc2cc(O)ccc12)NCC1CCC(C(=O)O)CC1 (stereo not given)	Fluor 339 460 3.9 (not shown: DPM-DC inhibit)
COc1ccc(C(=O)Nc2ccncc2)cc1OC	PMK inhibit 40
Cc1nc2oc3c(NCc4ccccc4)ncnc3c2c2c1COC(C)(C)C2	Fluor 339 460 2.51
CCOC(=O)C1=C(NC(=O)c2ccc(Br)o2)Nc2ccccc2N=C1	PMK inhibit 36
CCC(=O)Nc1ccc2oc(-c3cccc(C)c3)nc2c1	Fluor 339 460 2.3 (not shown: DPM-DC inhibit)
CCCN(Cc1cc2cc(OC)ccc2[nH]c1=O)C(=O)c1ccncc1	none
CCN1C(=O)c2ccc(-c3nc4ccccc4c(=O)o3)cc2C1=O	Fluor 339 460 2.2 (not shown: DPM-DC inhibit)
c1ccc(CCNc2nc3ccccc3n3nnnc23)cc1	Fluor 339 460 2.6
COCCNC(=O)c1c(N)n(CCCn2ccnc2)c2nc3ccccc3nc12	Fluor 339 460 3.8 (not shown: DPM-DC inhibit)
CCn1c(=O)c2c(n3cnnc13)-c1ccccc1CC21CCCCC1	none
O=C(Nc1cccc(O)c1)c1cc(S(=O)(=O)N2CCCC2)ccc1Cl	none
Cc1ccnc(NC(=O)CCC(=O)N(CC(=O)NC2CCCCC2)CC2CCCO2)c1 (stereo not given)	none
CCOC(=O)Oc1ccc2oc(=O)cc(C)c2c1	none
COCCCn1c(=N)c(C(N)=S)cc2c(=O)n3cccc(C)c3nc21	none
CCC(=O)Nc1ccc(C(=O)c2ccccc2)cc1	none
CN(CC(=O)N1CCc2ccccc21)S(=O)(=O)c1cccc2cccnc12	none
CCOC(=O)c1nc2sc3c(c2c(=O)[nH]1)CCCC3	Fluor 339 460 2.51 (not shown: DPM-DC inhibit)
COc1ccc(N2C(=O)CCC(C(=O)c3ccccc3)=C2C)cc1	none
Cc1ccccc1-c1nc2cc(N)ccc2o1	DPM-DC inhibit active, Fluor 339 460 3.1
CC1(C)CC(=O)C2=C(C1)N(CCN1CCOCC1)C1=C(C(=O)CC(C)(C)C1)C2c1cccc(Cl)c1	Fluor 339 460 4.3 (not shown: DPM-DC inhibit, Spn MK inh)
COc1cc(SC)ccc1C(=O)Nc1ccc2c(c1)OCCO2	none
O=C(CC1Nc2ccccc2NC1=O)NC1CCCCC1 (stereo not given)	Fluor 339 460 2.05
COc1ccc(NC(=O)Cn2nnc(C(N)=O)c2N)c(OC)c1	none
CCCCC(=O)Nc1nn(C)c2nc3c(C)cccc3cc12	Fluor 339 460 2.4
NC(=O)c1oc2ccccc2c1NC(=O)c1nc2ccccc2s1	Fluor 339 460 2.6
COc1ccc(-n2nc(C(=O)NCc3ccco3)c3c4ccccc4n(C)c3c2=O)cc1	Fluor 339 460 4.8 (not shown: DPM-DC inhibit)
COC(=O)c1c(NC(=O)c2cccs2)sc2c1CCC(C)C2 (stereo not given)	Fluor 339 460 3.1
CCCc1nnc(NC(=O)c2c(O)c3cccc4c3n(c2=O)CCC4)s1	Fluor 339 460 2.82
CCOC(=O)Cc1csc(-n2sc3ccccc3c2=O)n1	DPM-DC inhibit active, Spn MK inh 67.0
CC(C)Cc1nc(NCCN2CCOCC2)c(C#N)c2c1COC(C)(C)C2	none
CC(C)c1nc(N2CCOCC2)c(C#N)c2c1CCC2	Fluor 339 460 2.03
O=C(Nc1sc2c(c1C(=O)O)CCCC2)c1cccs1	none
Cc1cccn2c(=O)c3cc(C(=O)NC4CCS(=O)(=O)C4)sc3nc12 (stereo not given)	Fluor 339 460 2.12 (not shown: DPM-DC inhibit)
O=S1(=O)CC(N2CCCCC2)C(N2CCCCC2)C1 (stereo not given)	none
COC(=O)c1ccccc1NC(=O)c1cc(-c2cccc(OC)c2)on1	none
